Measured values published in PubChem BioAssay AID434970 (Sanford-Burnham Center for Chemical Genomics, 2010).
Among all 11,000 compounds or so, about 310 (2.8%) were called active. No stated cut-off is given here; in the data, active means activity change below about -85%; inactive means the rest. Shown is part of a subset that was picked to be rich in actives.

Test system: intestinal alkaline phosphatase [Mus musculus]
Experiment: activators of mouse IAP, confirmation, biochemical, luminescence, single concentration (AID 434970)
Conditions: purified mouse IAP, CDP-Star luminescence, 30 min, at 10 µM; activation factor: measured here: IAP activation factor, stronger effect = higher value; activity change, negative = activation: stronger effect = lower value

SMILES | activation factor | activity change, negative = activation
O=C(Nc1nc2ccc(S(=O)(=O)N3CCCCC3)cc2s1)C1CCCO1 (configuration not stated) | 0.96 | 4.05% (inactive)
CCOc1ccc2nc(NC(=O)Nc3ccccc3)sc2c1 | 1.04 | -3.8% (inactive)
CCN(CC)CCNC(=O)Cn1nc(-c2ccccc2)c2ccccc2c1=O | 0.954 | 4.6% (inactive)
CC[C@]12c3[nH]c4cc(CCC(=O)N(C)C)ccc4c3CCN1C(=O)[C@@H](CC(=O)NCC13CC4CC(CC(C4)C1)C3)C[C@@H]2C(=O)N1CCN(C(=O)C2CC2)CC1 | 1.15 | -14.6% (inactive)
COc1ccccc1C(=O)Nc1ccc(CN2CCCCC2)cc1 | 0.94 | 6% (inactive)
COc1ccc(C2/C=C\CC(NS(=O)(=O)c3ccc(C)cc3)CC(=O)N2Cc2ccccc2F)cc1 (configuration not stated) | 1.18 | -17.7% (inactive)
CCCNC(=O)c1ccc(SC)cc1OC | 0.92 | 8% (inactive)
CC(C)C(=O)Nc1cccc(C(=O)Nc2ccc3c(c2)OCO3)c1 | 0.972 | 2.8% (inactive)
O=C(CSc1nnc(-c2ccncc2)n1CC1CCCO1)Nc1nccs1 (configuration not stated) | 1.03 | -2.65% (inactive)
Cc1cccc(CCNC(=O)CCc2c(C)nc3ncnn3c2C)c1 | 0.906 | 9.35% (inactive)
CCOC(=O)C1(CC)NC(c2ccco2)C2C(=O)N(c3ccc(C)cc3)C(=O)C21 (configuration not stated) | 1.05 | -4.65% (inactive)
O=C(Nc1ccccc1)c1ccc(S(=O)(=O)N2CCOCC2)cc1 | 1.01 | -1.35% (inactive)
C#CCOCCOCCOCCNc1nc(N2CCN(C(=O)CCCCCCCCCCNC(=O)[C@H]([C@@H](C)CC)n3cc(CCCCCN)nn3)CC2)nc(N2CCN(C(=O)CCCCCCCCCCNC(=O)[C@@H]([C@H](C)CC)n3cc(CCCCCN)nn3)CC2)n1 | 6.79 | -579% (active)
CC1C(C)C(O)(c2ccccc2)CCN1C (configuration not stated) | 0.956 | 4.35% (inactive)
O=C(Nc1cccc(Cl)c1)NC1CC2CCC1C2 (configuration not stated) | 2.64 | -164% (active)
CC(C)n1cc(CN2CCC(C(=O)Nc3cccc(-c4cccc(Cl)c4)c3)CC2)cn1 | 3.97 | -297% (active)
CC(=O)c1ccc(NC(=O)N2CCN(c3cccc(Cl)c3)CC2)cc1 | 1.08 | -7.6% (inactive)
Clc1ccc(-n2nnnc2-c2cnc(-c3ccncc3)nc2-c2cccs2)cc1 | 0.877 | 12.4% (inactive)

SMILES | activation factor | activity change, negative = activation
Cc1c(Cl)cccc1NC(=S)NCCC(C)C | 1.19 | -19.2% (inactive)
CCOc1ccc(-c2nnc(-c3cccnc3)o2)cc1OCC | 0.916 | 8.35% (inactive)
CCOC(=O)c1c(N)sc(C(N)=O)c1C | 1.01 | -0.6% (inactive)
COc1ccc(CCNC(=O)c2ccc(Cl)cc2)cc1 | 1.08 | -8.2% (inactive)
Cc1ccc(S(=O)(=O)NNC(=O)C2CCN(Cc3ccccc3)CC2)cc1 | 0.94 | 6% (inactive)
O=C(Nc1nnc(SCc2ccccc2Cl)s1)C1COc2ccccc2O1 (configuration not stated) | 0.965 | 3.5% (inactive)
Cc1ccc2c(Cl)c(C(=O)Nc3cc(C)on3)sc2c1 | 0.873 | 12.6% (inactive)
Cc1ccc(C)c(CN2CCC(n3nccc3NC(=O)CCCc3ccccc3)CC2)c1 | 2.31 | -131% (active)
COc1cccc(-n2c(SCC(=O)Nc3nccs3)nnc2-c2ccoc2C)c1 | 0.982 | 1.8% (inactive)
COC(=O)c1ccc(Nc2cc(C)nc3ncnn23)cc1 | 1.03 | -3.5% (inactive)
CCCCNS(=O)(=O)CCNCCc1ccccc1 | 1.1 | -10.1% (inactive)
C[C@H](CO)N1C[C@H](C)[C@@H](CN(C)C(=O)Nc2ccc3c(c2)OCO3)Oc2ccc(NC(=O)Nc3ccc4c(c3)OCO4)cc2C1=O | 1.75 | -74.9% (inactive)
COc1ccc(NC(=O)CCS(=O)(=O)c2cccc3nonc23)c(OC)c1 | 0.945 | 5.5% (inactive)
CCN1Cc2cc(OC)ccc2-c2ccccc2S1(=O)=O | 1.15 | -14.7% (inactive)
CCCNC(=O)c1ccccc1NC(=O)CN(c1ccccc1OCC)S(C)(=O)=O | 1.15 | -15.4% (inactive)
COc1ccc2[nH]c3c(N4CC(C)OC(C)C4)ncnc3c2c1 (configuration not stated) | 1.17 | -17.4% (inactive)
O=C(Cn1cc(C(=O)c2ccco2)c2ccccc21)NCc1ccco1 | 0.907 | 9.3% (inactive)
CCC1CCC(NC(=O)Nc2cccc(OC)c2)CC1 (configuration not stated) | 2.37 | -137% (active)
